Experiment [1] in a line: qHTS assay to identify small molecule agonists of the NFkB signaling pathway (AID 1159509; active means well fitted curve in the direction sought with a large enough effect in the signal ratio in the repeat runs, not every such curve was filed as active; the % refers to the signal ratio; further: series mostly up to about 61 µM). The method, boiled down:
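Readout: FRET fluorescence, 405 nm excitation, 460/530 nm emission; beta-lactamase expression disrupts FRET. Cells: ME-180 stably carrying NF-kB-driven bla reporter. Compound exposure 5 hr, 37 C, 5% CO2.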

The nature of experiment [2]: qHTS assay to identify small molecule agonists of the endoplasmic reticulum stress response signaling pathway (AID 1159516; active means well fitted activation curve with a large enough effect in the signal ratio in the repeat runs, not every such curve was filed as active; the % refers to the signal ratio). The method, boiled down: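 For this screen, HeLa cells stably carrying beta-lactamase under the ER stress response element received test compounds, positive controls or DMSO for 5 hr at 37 C; B/G FRET substrate was then added and dual-wavelength emission recorded.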

A short description of experiment [3]: qHTS assay to identify small molecule agonists of the endoplasmic reticulum stress response signaling pathway - cell viability counter screen (AID 1159517; calls by dose curve; further: series mostly up to about 61 µM; nearly all actives have a fitted effect of over 50% in size). Summed up:
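Steps: seed 1,500 ESRE-bla HeLa cells per well; incubate overnight at 37 C, 5% CO2; add compounds in DMSO for 5 hr; run FRET substrate 2 hr RT; add CellTiter-Glo, wait 30 min, read luminescence.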

Experiment [4] in a line: qHTS assay to identify small molecule antagonists of the retinoid-related orphan receptor gamma (ROR-gamma) signaling pathway - cell viability counter screen (AID 1159520). Further: nearly all actives have a fitted effect of over 50% in size. Further: potency means the concentration at half of the fitted maximal effect. The method, boiled down: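 Tet-on ROR gamma CHO cells were given compounds for 2 hr, then doxycycline hyclate at 1 uM final, and incubated 16 hr at 37 C. Viability was measured as ATP content by CellTiter-Glo luminescence.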

Experiment [5] can be described thus: qHTS assay to identify small molecule agonists of the AP-1 signaling pathway (AID 1159526; calls by dose curve).
Experiment [6] concerns the target Retinoic acid receptor RXR-alpha (Homo sapiens) (UniProt P19793). In words: qHTS assay to identify small molecule agonists of the RXR signaling pathway (AID 1159527; calls by dose curve; further: nearly all actives have a fitted effect of over 35% in size). The method, boiled down:
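Reporter activation is measured as beta-lactamase activity via FRET substrate cleavage (emission 460/530 nm) in HEK 293T cells expressing an RXR-alpha-driven bla construct, following 16 hr compound exposure at 37 C.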

Experiment [7] can be described thus: qHTS assay to identify small molecule agonists of the RXR signaling pathway - cell viability counter screen (AID 1159529). Further: series mostly up to about 77 µM; nearly all actives have a fitted effect of over 50% in size. The method, boiled down: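 Tox21 10K compounds were tested for cytotoxicity against GeneBLAzer RXR-alpha HEK 293T cells grown in 2% charcoal-stripped FBS. Exposure lasted 16 hr at 37 C, 5% CO2; viability read by CellTiter-Glo luminescence.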

Experiment [8] in a line: qHTS assay to identify small molecule antagonists of the retinoid acid receptor (RAR) signaling pathway - cell viability counter screen (AID 1159551). Further: nearly all actives have a fitted effect of over 35% in size. The method, boiled down: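 Measured by luminescent ATP detection, viability reflects C3RL4 cells treated 6 h at 37 C with test chemicals in the presence of 1 uM (final) retinol.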
The nature of experiment [9]: qHTS assay to identify small molecule antagonists of the retinoic acid receptor (RAR) signaling pathway (AID 1159552; further: nearly all actives have a fitted effect of over 50% in size; further: potency means the concentration at half of the fitted maximal effect). The method, boiled down:
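Overnight-plated C3RL4 reporter cells get compound, then retinol to 1 uM final; plates sit 6 hr at 37 C, 5% CO2. A luciferase reagent is added and light output recorded after 30 min at room temperature.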

The nature of experiment [10]: qHTS assay to identify small molecule agonists of the retinoic acid receptor (RAR) signaling pathway (AID 1159553). Further: potency means the concentration at half of the fitted maximal effect. The method, boiled down: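 6 hr compound exposure (DMSO vehicle) of overnight-plated C3RL4 RARE-luc cells at 37 C; luminescence quantified after 30 min RT with luciferase reagent.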
Experiment [11] in a line: qHTS assay to identify small molecule antagonists of the estrogen related receptor (ERR) signaling pathway from Tox21 library - cell viability counter screen (AID 1224834). Further: nearly all actives have a fitted effect of over 30% in size. Summed up:
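Seeded ERR cells were rested 6 h at 37 C/5% CO2 before compounds, positive and negative controls or DMSO were added. Incubation continued for 17.5 h, and viability was then quantified by CellTiter-Fluor fluorescence.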

The nature of experiment [12]: qHTS assay to identify small molecule antagonists of the vitamin D receptor (VDR) signaling pathway - cell viability counter screen (AID 743225). Further: nearly all actives have a fitted effect of over 50% in size. Summed up:
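Cytotoxicity toward the VDR-bla HEK 293T line was scored by ATP-based CellTiter-Glo luminescence, read in the wells already used for the beta-lactamase readout after 16 h compound treatment under 3 nM 1-alpha,25-dihydroxyvitamin D3 stimulation.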

For experiment [13], the target named is Nuclear receptor ROR-gamma (Homo sapiens) (UniProt P51449). The experiment can be described thus: qHTS assay to identify small molecule antagonists of the retinoid-related orphan receptor gamma (ROR-gamma) signaling pathway (AID 1159521; further: nearly all actives have a fitted effect of over 50% in size; further: potency means the concentration at half of the fitted maximal effect). The method, boiled down: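 Readout: ONE-Glo luciferase luminescence, 30 min at room temperature. System: Tet-on RORγ CHO, RORE-LUC. Sequence: compound 2 h, doxycycline 1 uM final, 16 h at 37 C.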

Experiment [14] in a line: qHTS assay to identify small molecule agonists of the AP-1 signaling pathway - cell viability counter screen (AID 1159525; calls by dose curve; further: nearly all actives have a fitted effect of over 55% in size). The method, boiled down:
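Same-well cytotoxicity counter screen of the Tox21 10K library in ME-180 cells. The readout is ATP-dependent luminescence after 5 h compound treatment. Data are normalised to DMSO and tetra n-octyl ammonium bromide controls.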

Experiment [15] in a line: qHTS assay to identify small molecule antagonists of the estrogen related receptor signaling pathway with the pleiotropic PPARgamma coactivator (PGC) cell viability counter screen (AID 1224822; further: series mostly up to about 46 µM). The method, boiled down:
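Counter screen for cell viability: PGC/ERR cells, 6 h pre-incubation after plating, 17.5 h compound exposure at 37 C, fluorescence from CellTiter-Fluor after 30 min.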

Experiment [16] is described as follows: qHTS assay to identify small molecule agonists of the NFkB signaling pathway - cell viability counter screen (AID 1159515; calls by dose curve; further: series mostly up to about 61 µM; nearly all actives have a fitted effect of over 55% in size). The method, boiled down:
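Counter screen run alongside the NFkB-bla agonist assay: ME-180 reporter cells exposed to compounds for 5 hr, then lysed with CellTiter-Glo in the same wells. Luminescence, read after 30 min, reflects viable cells.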

Each structure is given as a SMILES string. Records with an inconclusive call do not appear. A number with no mark means an inactive call. Activity calls are given as the source filed them. Unless noted, the call rests on the fitted dose curve; in most records, active means well fitted curve in the direction sought with a large enough effect in the repeat runs; inconclusive means weak or mixed curves; inactive means no such curve, though single readings can be large; an effect the other way counts as inactive or inconclusive.

Retinoic acid receptor RXR-alpha (Homo sapiens), sequence (P19793 whole entry, looked up): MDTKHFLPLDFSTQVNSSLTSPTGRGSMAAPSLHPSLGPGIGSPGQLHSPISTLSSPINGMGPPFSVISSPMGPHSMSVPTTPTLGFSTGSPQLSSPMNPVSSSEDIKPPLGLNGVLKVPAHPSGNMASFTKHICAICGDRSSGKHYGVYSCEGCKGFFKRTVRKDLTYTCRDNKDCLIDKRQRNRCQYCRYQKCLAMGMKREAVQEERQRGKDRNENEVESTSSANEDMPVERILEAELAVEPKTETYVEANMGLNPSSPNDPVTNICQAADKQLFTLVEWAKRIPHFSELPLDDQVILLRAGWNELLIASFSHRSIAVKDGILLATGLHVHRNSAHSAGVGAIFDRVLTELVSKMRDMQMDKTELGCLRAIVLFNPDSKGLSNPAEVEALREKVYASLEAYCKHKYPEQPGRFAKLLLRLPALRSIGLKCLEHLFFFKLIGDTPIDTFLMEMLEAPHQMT

`CCC1(C)NC(=O)NC1=O` (stereo not drawn): the compound was classed as inactive in experiment [1], in [2], in experiment [3] and in [8]. In addition, the Potency entry in [4], in experiment [5], in [6], in experiment [7], in experiment [9] and in experiment [10] was “inactive” in each case. In addition, the Potency entry in experiment [11] is “inactive”.
Turning to `CC[C@H]1CC[C@H](NCc2cc3c(cc2OC)[C@H]2C[C@H]2C(=O)N3C)[C@H](c2ccccc2)N1`, the Potency entry in experiment [12], in [4] and in experiment [7] was “inactive” each time. For the same compound, the outcome in experiment [1], in experiment [2], in experiment [3], in experiment [14] and in experiment [8] was inactive. Also, the Potency was 30.6 µM (active) in experiment [13] and 13.7 µM (active) in [9].
As for `O=C(O)C(=O)Cc1c[nH]c2ccccc12`, the Potency result in [12], in experiment [4], in experiment [13] and in [9] was “inactive” throughout. Moreover, the compound was called inactive in experiment [1], in [2], in experiment [3], in [14] and in [8]. For the same compound, in [10], the Potency is 34.4 µM (active).
As for `CC(C)(C)c1cccc(O)c1`, the Potency result in experiment [12], in [4], in experiment [5], in [6], in experiment [7] and in experiment [9] was “inactive” each time. Further, the Potency entry in experiment [11] was “inactive”. The compound was called inactive in experiment [1], in experiment [2], in experiment [3], in experiment [14] and in experiment [8].
As for `O=c1[nH]c(=O)n([C@H]2C[C@H](O)[C@@H](CO)O2)cc1C(F)(F)F`, the Potency entry in experiment [12], in experiment [4], in experiment [5], in experiment [6], in [7] and in [9] was “inactive” each time. Moreover, the Potency entry in experiment [10] and in [11] was “inactive” in each case. The compound was called inactive in [1], in experiment [2], in experiment [3], in [14] and in experiment [8].
For `CN(C)CC[C@@H](c1ccc(Cl)cc1)c1ccccn1`, the Potency result in [12], in [4], in experiment [13], in experiment [6], in experiment [7] and in experiment [11] was “inactive” throughout. In addition, the result in [1], in experiment [2], in experiment [3], in experiment [14], in experiment [8] and in experiment [15] was inactive.
Take `CN(CCCN1c2ccccc2CCc2ccccc21)CC(=O)c1ccc(Cl)cc1`: the Potency result in experiment [12], in experiment [13], in experiment [9] and in experiment [11] was “inactive” throughout. In addition, the result in [1], in experiment [3], in experiment [14] and in [8] was inactive. The Potency in [4] was 29.8 µM (active).
As for `Oc1ccccc1C=NCc1ccccc1`, the Potency entry in experiment [12], in [4], in [5], in experiment [6], in experiment [7] and in experiment [9] was “inactive” in each case. Further, the Potency entry in experiment [10] and in [11] was “inactive” in each case. The call in [1], in experiment [3], in experiment [14] and in experiment [8] was inactive.
With `CCC(=O)Nc1ccc(O)cc1`, the Potency result in experiment [12], in experiment [4], in experiment [5], in experiment [6], in experiment [7] and in [9] was “inactive” throughout. Moreover, the Potency result in experiment [10] and in experiment [11] was “inactive” throughout. The compound was classed as inactive in [1], in [2], in [3] and in experiment [8].
As to `O=S(=O)(O)C(F)(F)F`, the Potency result in experiment [12], in experiment [4], in experiment [5], in experiment [6], in experiment [7] and in experiment [9] was “inactive” in each case. Also, the Potency result in experiment [10] and in experiment [11] was “inactive” each time. Besides, the result in experiment [1], in experiment [2], in experiment [3], in experiment [14] and in experiment [8] was inactive.
For `CC1(C)O[C@@H]2C[C@H]3[C@@H]4CCC5=CC(=O)CC[C@]5(C)[C@@]4(F)[C@@H](O)C[C@]3(C)[C@]2(C(=O)CCl)O1`, the call in experiment [1], in experiment [2], in experiment [3], in experiment [14] and in experiment [8] was inactive. Also, the Potency entry in [4] and in [10] was “inactive” in each case. In addition, the Potency in experiment [13] was 13.3 µM (active).
On to `Cc1cc2c(s1)Nc1ccccc1N=C2N1CCN(C)CC1`, for which the Potency result in [12], in experiment [4], in experiment [13], in experiment [6], in experiment [9] and in [10] was “inactive” each time. Besides, the compound was classed as inactive in experiment [1], in experiment [3] and in experiment [8].
As to `Cc1ccccc1C(=O)Nc1ccc(C(=O)N2CCCC(O)c3cc(Cl)ccc32)c(C)c1` (stereo not drawn), the Potency result in experiment [12], in [4], in experiment [13] and in [10] was “inactive” each time. Also, the result in [1], in experiment [2], in [3], in experiment [14] and in experiment [8] was inactive.
In the case of `C=O`, the Potency result in [12], in experiment [4], in experiment [5], in experiment [6], in experiment [9] and in experiment [10] was “inactive” throughout. Further, the Potency result in experiment [11] was “inactive”. The compound was called inactive in experiment [1], in [2], in experiment [3], in experiment [14] and in [8].
As to `CC(C)CC(=O)OCc1ccccc1`, the Potency result in [12], in [4], in experiment [13], in experiment [5], in experiment [6] and in experiment [7] was “inactive” in each case. Moreover, the Potency result in [9] and in experiment [10] was “inactive” in each case. The result in experiment [1], in experiment [2], in [3] and in experiment [8] was inactive.
Turning to `CCC/C=C/CO`, the Potency entry in experiment [12], in [4], in [5], in experiment [6], in experiment [7] and in [10] was “inactive” throughout. Further, the Potency result in experiment [11] was “inactive”. Also, the compound was called inactive in experiment [16], in experiment [2], in [3] and in [8].
`CN(C)Cc1ccccc1`: the Potency result in experiment [12], in experiment [4], in experiment [5], in experiment [6], in experiment [7] and in experiment [9] was “inactive” throughout. In experiment [10], the Potency entry is “inactive”. For the same compound, the compound was classed as inactive in experiment [1], in experiment [3] and in experiment [8].
In the case of `CN1CCN(c2c(F)cc3c(=O)c(C(=O)O)cn4c3c2SCC4)CC1`, the Potency result in experiment [12], in experiment [4], in experiment [5], in [6], in [9] and in experiment [10] was “inactive” in each case. Further, in [11], the Potency result is “inactive”. Further, the compound was called inactive in experiment [1], in experiment [2], in [3], in experiment [14] and in [8].
`O=C(C(Cl)Cl)N1CCOC12CCCCC2`: the Potency result in [12], in experiment [4], in experiment [5], in experiment [6], in [9] and in experiment [10] was “inactive” in each case. In addition, in [11], the Potency entry was “inactive”. Further, the call in experiment [1], in experiment [2], in experiment [3] and in [8] was inactive.

These data come from PubChem BioAssay (Tox21).
